The supplement of paper PMC7366291
Counter-ions that a name gives are not always drawn. ± gives the standard deviation or the standard deviation of the averaged measurements.

Assays:
Conditions in all cases: 25 µM; exposure: 24-48 hpf
[1] = system: Danio rerio Tg(wt1b:EGFP) embryo, pronephros; experiment: glomerular separation, fold change vs DMSO control; higher = glomeruli further apart (abnormal)
Procedure, shortened: (§1)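 Each feature value is a fold change relative to the mean of same-day DMSO-treated embryos. Embryos of the Tg(wt1b:EGFP) zebrafish line, dechorionated, received 25 μM compound in 0.5% DMSO from 24 to 48 hpf at 28.5°C, in HEPES-buffered E3 with 0.003% PTU. Distances and angles were computed by a Fiji macro from 16 manually set reference points on maximum projections of dorsal pronephros images, and values beyond 2 SD of the feature mean were removed.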

[2] = system: Danio rerio Tg(wt1b:EGFP) embryo, pronephros; experiment: glomerular width (mean of left and right), fold change vs DMSO control; higher = wider glomerulus
Procedure, shortened: as §1

[3] = system: Danio rerio Tg(wt1b:EGFP) embryo, pronephros; experiment: fraction of imaged embryos annotated as normal kidney; higher = less nephrotoxic; extreme values may be limits of the assay
Procedure, shortened: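 Zebrafish embryos carrying Tg(wt1b:EGFP) were dechorionated and exposed to 25 μM compound (0.5% DMSO) between 24 and 48 hpf at 28.5°C. Their pronephroi were imaged by widefield fluorescence, and each embryo was classed by hand from maximum projections. The measure is the fraction of embryos per treatment falling in the normal-kidney category.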

[4] = system: Danio rerio Tg(wt1b:EGFP) embryo, pronephros; experiment: pronephric angle neck segment to proximal convoluted tubule (mean of left and right), fold change vs DMSO control; higher = larger pronephric angle
Procedure, shortened: as §1

SMILES | glomerular separation [1] | glomerular width [2] | fraction of imaged embryos annotated as normal kidney [3] | pronephric angle neck segment [4]
COc1ccc(-c2ccc3cc(C(=O)O)ccc3c2)cc1C12CC3CC(CC(C3)C1)C2 [Adapalene] | 0.97 ± 0.49 | 0.993 ± 0.012 | 0.833 | 1.1 ± 0.0022
Cc1nc2ccccn2c(=O)c1CCN1CCC(C(=O)c2ccc(F)cc2)CC1 [Pirenperone] | 0.831 ± 0.3 | 1.05 ± 0.037 | 1 | 0.924 ± 0.0096
COc1cc(N)c(Cl)cc1C(=O)NC1CCN(CCCOc2ccc(F)cc2)CC1OC (stereo not drawn) [Cisapride] | 1.09 ± 0.39 | 1.066 ± 0.0076 | 0.583 | 0.992 ± 0.071
CCOC(=O)c1ccc(OC(=O)CCCCCNC(=N)N)cc1 [Gabexate mesilate] | 0.986 ± 0.37 | 0.986 ± 0.011 | 0.8 | 0.961 ± 0.013
Nc1nc2c(ncn2COCCO)c(=O)[nH]1 [Acyclovir] | 1.05 ± 0.49 | 1.06 ± 0.041 | 0.583 | 0.888 ± 0.022
C[C@@H]1NC(=O)NC1=O [Methylhydantoin-5-(L)] | 0.772 ± 0.24 | 0.967 ± 0.048 | 1 | 0.995 ± 0.031
Cc1ccc(C(=O)c2ccc(CC(=O)O)n2C)cc1 [Tolmetin sodium salt dihydrate] | 1.55 ± 0.69 | 1.006 ± 0.0038 | 0.333 | 1 ± 0.075
O=C1OCCN1/N=C/c1ccc([N+](=O)[O-])o1 [Furazolidone] | 0.83 ± 0.29 | 0.9957 ± 0.006 | 1 | 0.935 ± 0.054
Cc1ncc([N+](=O)[O-])n1CC(O)CCl (stereo not drawn) [Ornidazole] | 0.923 ± 0.39 | 1.06 ± 0.028 | 0.75 | 0.985 ± 0.027
CN1CCN(CCCN2c3ccccc3Sc3ccc(C(F)(F)F)cc32)CC1 [Trifluoperazine dihydrochloride] | 1.22 ± 0.54 | 0.953 ± 0.015 | 0.833 | 0.9555 ± 0.0078
CC(=O)Nc1nnc(S(N)(=O)=O)s1 [Acetazolamide] | 0.751 ± 0.2 | 0.973 ± 0.029 | 0.917 | 0.9766 ± 0.0062
CN(C)CCOC(C)(c1ccccc1)c1ccccn1 (stereo not drawn) [Doxylamine succinate] | 1.15 ± 0.53 | 0.9589 ± 0.009 | 0.818 | 1.01 ± 0.065
NCCCC[C@H](N[C@@H](CCc1ccccc1)C(=O)O)C(=O)N1CCC[C@H]1C(=O)O [Lisinopril] | 1.16 ± 0.32 | 0.998 ± 0.058 | 0.833 | 1.02 ± 0.032
CO/N=C(\C(=O)N[C@@H]1C(=O)N2C(C(=O)O)=C(C[N+]3(C)CCCC3)CS[C@H]12)c1csc(N)n1 [Cefepime hydrochloride] | 0.845 ± 0.26 | 1.01 ± 0.018 | 0.917 | 0.9786 ± 0.003
C=CCSCC1Nc2cc(Cl)c(S(N)(=O)=O)cc2S(=O)(=O)N1 (stereo not drawn) [Althiazide] | 1.08 ± 0.28 | 0.962 ± 0.12 | 0.5 | 1.09 ± 0.083
CC(=O)[C@@]12O[C@](C)(c3ccccc3)O[C@@H]1C[C@H]1[C@@H]3CCC4=CC(=O)CC[C@]4(C)[C@H]3CC[C@@]12C [Algestone acetophenide] | 1.76 ± 0.84 | 1.05 ± 0.047 | 0.5 | 1.02 ± 0.048
Cn1c(NCCN(CCO)CCCc2ccc([N+](=O)[O-])cc2)cc(=O)n(C)c1=O [Nifekalant] | 0.925 ± 0.31 | 0.965 ± 0.033 | 0.833 | 0.9169 ± 0.0049
C[C@H]1O[C@H](O[C@H]2[C@H](O)[C@@H](O)[C@@H](O[C@H]3[C@H](O)[C@@H](O)C(O)O[C@@H]3CO)O[C@@H]2CO)[C@H](O)[C@@H](O)[C@@H]1N[C@H]1C=C(CO)[C@@H](O)[C@H](O)[C@H]1O (stereo partly drawn) [Acarbose] | 0.951 ± 0.24 | 0.879 ± 0.1 | 0.833 | 1.02 ± 0.014
O=C(O)c1ccccc1OP(=O)(O)O [Fosfosal] | 0.789 ± 0.23 | 1.07 ± 0.022 | 0.833 | 0.9628 ± 0.0065

SMILES | glomerular separation [1] | glomerular width [2] | fraction of imaged embryos annotated as normal kidney [3] | pronephric angle neck segment [4]
NC[C@H]1CC[C@H](C(=O)O)CC1 [Tranexamic acid] | 0.901 ± 0.18 | 0.9771 ± 0.0082 | 1 | 1.05 ± 0.022
S=c1[nH]cnc2nc[nH]c12 [Mercaptopurine] | 0.832 ± 0.28 | 0.991 ± 0.088 | 0.75 | 0.992 ± 0.07
CC(=O)Nc1c(I)c(C(=O)N[C@H]2C(O)O[C@H](CO)[C@@H](O)[C@@H]2O)c(I)c(N(C)C(C)=O)c1I (stereo partly drawn) [Metrizamide] | 0.874 ± 0.3 | 1.11 ± 0.1 | 0.833 | 0.988 ± 0.025
C=C[C@H]1CN2CC[C@H]1C[C@@H]2[C@@H](O)c1ccnc2ccc(OC)cc12 [Quinidine hydrochloride monohydrate] | 0.962 ± 0.19 | 1.13 ± 0.084 | 0.75 | 1.01 ± 0.016
CO[C@@]1(NC(=O)C(C(=O)O)c2ccc(O)cc2)C(=O)N2C(C(=O)O)=C(CSc3nnnn3C)CO[C@@H]21 (stereo partly drawn) [Moxalactam disodium salt] | 0.871 ± 0.28 | 1.04 ± 0.014 | 0.917 | 0.984 ± 0.067
CN1[C@@H]2CC[C@H]1C[C@@H](OC(c1ccccc1)c1ccccc1)C2 [Benztropine mesylate] | 0.821 ± 0.18 | 1 ± 0.025 | 0.833 | 1.04 ± 0.011
O=C(O)CCC(=O)Nc1ccc(S(=O)(=O)Nc2nccs2)cc1 [Succinylsulfathiazole] | 0.974 ± 0.39 | 1.03 ± 0.012 | 0.667 | 0.997 ± 0.029
Nc1ccc(C(=O)NCC(=O)O)cc1 [Aminohippuric acid] | 0.88 ± 0.41 | 0.993 ± 0.03 | 0.917 | 0.991 ± 0.018
Nc1ccc(C(=O)O)c(O)c1 [4-aminosalicylic acid] | 0.608 ± 0.17 | 0.9604 ± 0.008 | 0.833 | 0.995 ± 0.018
COc1cc(C)nc(-n2nc(C)cc2OC)n1 [Epirizole] | 1.39 ± 0.73 | 0.957 ± 0.021 | 0.75 | 1.03 ± 0.027
CN(C)CCOc1ccc(/C(=C(/CCCl)c2ccccc2)c2ccccc2)cc1 [Toremifene] | 0.881 ± 0.39 | 0.904 ± 0.08 | 0.917 | 1.04 ± 0.018
Cc1onc(-c2c(Cl)cccc2Cl)c1C(=O)N[C@@H]1C(=O)N2[C@@H]1SC(C)(C)[C@@H]2C(=O)O [Dicloxacillin sodium salt hydrate] | 1.24 ± 0.43 | 1.009 ± 0.0084 | 0.818 | 0.998 ± 0.017
Cc1cc2c(cc1S(N)(=O)=O)S(=O)(=O)CCC2 [Meticrane] | 0.987 ± 0.28 | 0.9447 ± 0.0016 | 0.917 | 1.01 ± 0.04
CC(=O)CCCCn1c(=O)c2c(ncn2C)n(C)c1=O [Pentoxifylline] | 0.678 ± 0.2 | 0.971 ± 0.032 | 0.583 | 0.752 ± 0.033
COc1ccccc1N1CCN(CCCCNC(=O)c2ccc3ccccc3c2)CC1 | 0.691 ± 0.17 | 1.02 ± 0.049 | 0.917 | 0.969 ± 0.018
Nc1nc(Cl)nc2c1ncn2[C@H]1C[C@H](O)[C@@H](CO)O1 [Cladribine] | 0.896 ± 0.38 | 0.945 ± 0.021 | 0.909 | 1.005 ± 0.0066
O=C(O)CNC(=O)C(CS)Cc1ccccc1 (stereo not drawn) [Thiorphan] | 0.84 ± 0.35 | 1.04 ± 0.036 | 0.75 | 0.994 ± 0.017
CO[C@@]1(NC(=O)C2SC(=C(C(N)=O)C(=O)O)S2)C(=O)N2C(C(=O)O)=C(CSc3nnnn3C)CS[C@@H]21 (stereo partly drawn) [Cefotetan] | 1.24 ± 0.33 | 0.972 ± 0.012 | 0.909 | 0.985 ± 0.06
CCCCc1oc2ccccc2c1C(=O)c1cc(I)c(OCCN(CC)CC)c(I)c1 [Amiodarone hydrochloride] | 2 ± 1.1 | 0.862 ± 0.021 | 0.4 | 1.14 ± 0.13

SMILES | glomerular separation [1] | glomerular width [2] | fraction of imaged embryos annotated as normal kidney [3] | pronephric angle neck segment [4]
CC1=C(/C=C/C(C)=C/C=C/C(C)=C\C(=O)O)C(C)(C)CCC1 [Isotretinoin] | 4.83 ± 2.1 | 0.525 ± 0.021 | 0 | 1.69 ± 0.022
O=C1NCC2(CCN(CCc3ccccc3)CC2)O1 [Fenspiride hydrochloride] | 1.24 ± 0.7 | 0.944 ± 0.024 | 0.833 | 1.09 ± 0.038
Nc1nc2n[nH]nc2c(=O)[nH]1 [Azaguanine-8] | 0.905 ± 0.36 | 1 ± 0.058 | 0.833 | 0.984 ± 0.02
O=c1n(CCCN2CCN(c3cccc(Cl)c3)CC2)nc2ccccn12 [Trazodone hydrochloride] | 1.2 ± 0.34 | 0.97 ± 0.015 | 1 | 0.997 ± 0.0034
Cc1c(OCC(F)(F)F)ccnc1C[S+]([O-])c1nc2ccccc2[nH]1 (stereo not drawn) [Lansoprazole] | 1.25 ± 0.57 | 0.949 ± 0.04 | 0.333 | 1.17 ± 0.034
CN1CCCN(C(c2ccccc2)c2ccc(Cl)cc2)CC1 (stereo not drawn) [Homochlorcyclizine dihydrochloride] | 1.08 ± 0.45 | 0.975 ± 0.015 | 1 | 1.013 ± 0.0017
Cc1ccnc2c1NC(=O)c1cccnc1N2C1CC1 [Nevirapine] | 1.13 ± 0.48 | 1.02 ± 0.016 | 0.917 | 1.03 ± 0.048
Cn1ccnc1S [Methimazole] | 1.23 ± 0.58 | 0.876 ± 0.045 | 0.818 | 1.11 ± 0.064
CN(C)CCN(Cc1ccccc1)c1ccccn1 [Tripelennamine hydrochloride] | 0.843 ± 0.37 | 0.982 ± 0.054 | 1 | 1.1 ± 0.083
COC(=O)[C@H](c1ccccc1Cl)N1CCc2sccc2C1 [Clopidogrel] | 1.06 ± 0.52 | 0.893 ± 0.055 | 0.833 | 1.05 ± 0.054
NS(=O)(=O)c1cc2c(cc1Cl)NC(CC1CCCC1)NS2(=O)=O (stereo not drawn) [Cyclopenthiazide] | 0.818 ± 0.23 | 0.935 ± 0.03 | 1 | 1 ± 0.012
CC(=O)O[C@H]1C(=O)[C@@]2(C)[C@H]([C@H](OC(=O)c3ccccc3)[C@]3(O)C[C@H](OC(=O)[C@H](O)[C@@H](NC(=O)c4ccccc4)c4ccccc4)C(C)=C1C3(C)C)[C@]1(OC(C)=O)CO[C@@H]1C[C@@H]2O [Paclitaxel] | 1.59 ± 0.55 | 1.06 ± 0.015 | 1 | 0.964 ± 0.021
CCOC(=O)OC(C)OC1=C(C(=O)Nc2ccccn2)N(C)S(=O)(=O)c2ccccc21 (stereo not drawn) [Ampiroxicam] | 0.796 ± 0.29 | 1.1 ± 0.027 | 1 | 0.963 ± 0.018
COC(=O)Nc1nc2cc(C(=O)c3ccc(F)cc3)ccc2[nH]1 [Flubendazol] | 1.81 ± 0.69 | 0.934 ± 0.034 | 0.833 | 1.11 ± 0.15
COc1cc([S+](C)[O-])ccc1-c1nc2cccnc2[nH]1 (stereo not drawn) [Sulmazole] | 0.979 ± 0.27 | 1.05 ± 0.015 | 0.833 | 0.9818 ± 0.0097
CCOC(=O)[C@H](CCc1ccccc1)N[C@@H](C)C(=O)N1CCC[C@H]1C(=O)O [Enalapril maleate] | 0.704 ± 0.19 | 1.01 ± 0.03 | 0.667 | 0.9423 ± 0.0071
OC(CCN1CCCCC1)(c1ccccc1)C1CCCCC1 (stereo not drawn) [Trihexyphenidyl-D,L Hydrochloride] | 0.867 ± 0.41 | 0.97 ± 0.04 | 0.833 | 0.985 ± 0.056
O=C(O[C@@H]1C[C@@H]2C[C@H]3C[C@H](C1)N2CC3=O)c1c[nH]c2ccccc12 [Dolasetron mesilate] | 0.787 ± 0.28 | 1.01 ± 0.018 | 0.75 | 0.946 ± 0.035
COc1ccc(C(=O)CC(=O)c2ccc(C(C)(C)C)cc2)cc1 [Avobenzone] | 0.991 ± 0.29 | 1.05 ± 0.063 | 0.667 | 1.005 ± 0.0096
